{
  "source": "PubChem BioAssay AID372",
  "about": "(MTDP, 2006)",
  "note": "The campaign covered roughly 100,000 compounds. About 770 (0.77%) were called active. The list comes from a sample in which actives are over-represented; it also holds similar structures and randomly drawn compounds. A number with no mark means an inactive call. Rule as the data show it: active = inhibition above about 50%; inactive = the rest.",
  "data": [
    {"target": "Gag-Pol polyprotein (Human immunodeficiency virus type 1 group M subtype B (isolate HXB2)) (UniProt P04585)", "assay": "RNase H inhibition, HIV 1 Gag Pol polyprotein, FRET biochemical assay, screening (AID 372)", "details": "HIV-1 RT RNase H, FRET RNA/DNA substrate fluorescence; at 10 µM; hits give high values", "values": [
      {"smiles": "CCCCNCCCCCOc1ccccc1C(C)C", "inhibition": "5%"},
      {"smiles": "CCOC(=O)c1ccc(-c2ccc(/C=C3\\C(=O)N(c4ccc(S(N)(=O)=O)cc4)N=C3C)o2)cc1", "inhibition": "36%"},
      {"smiles": "O=C(N/N=C/c1ccc(Cl)c([N+](=O)[O-])c1)c1cc2ccccc2o1", "inhibition": "59% (active)"},
      {"smiles": "CCCC1=C(C(=O)OCC)C(c2ccc(Cl)cc2Cl)NC(=O)N1", "note": "(configuration not stated)", "inhibition": "4%"},
      {"smiles": "Cc1ccc(F)cc1Nc1nnc(-c2cc3c(ccc4ccccc43)oc2=O)s1", "inhibition": "5%"},
      {"smiles": "O=C(NNc1nc(Nc2ccccc2)nc(N2CCOCC2)n1)Nc1ccc(Cl)cc1", "inhibition": "72% (active)"},
      {"smiles": "CCN(CC)CCN1C(=O)C(=O)/C(=C(/O)c2ccccc2)C1c1cccc([N+](=O)[O-])c1", "note": "(configuration not stated)", "inhibition": "1%"},
      {"smiles": "CCCOC(=O)c1c(NC(=O)Cc2ccc(OC)cc2)sc2c1CCCC2", "inhibition": "40%"},
      {"smiles": "Oc1c(Br)cc(/C=N/Nc2nc(N3CCCCC3)nc(N3CCCCC3)n2)c(O)c1Br", "inhibition": "29%"},
      {"smiles": "S=C(NCCc1c[nH]c2ccccc12)Nc1ccc(Cl)c(Cl)c1", "inhibition": "49%"},
      {"smiles": "Cc1ccc(NS(=O)(=O)c2cc(Cl)ccc2Cl)c(Br)c1", "inhibition": "51% (active)"},
      {"smiles": "O=C(/C=C/c1ccc(-c2ccc(Cl)cc2Cl)o1)c1ccccc1", "inhibition": "13%"},
      {"smiles": "CCOc1ccc(C(=O)NC(=S)Nc2ccc3oc(-c4cccc(F)c4)nc3c2)cc1[N+](=O)[O-]", "inhibition": "58% (active)"},
      {"smiles": "CCOc1ccc(N(CC(=O)NCCSCc2ccc(C)cc2)S(C)(=O)=O)cc1", "inhibition": "16%"},
      {"smiles": "Cc1ccc(/C=N/NC(=O)c2ccc(F)cc2)s1", "inhibition": "7%"},
      {"smiles": "COc1ccc(Br)c(C=Nc2cccc3nsnc23)c1O", "inhibition": "64% (active)"},
      {"smiles": "Cc1cccc(N2C(=O)NC(=O)/C(=C\\c3cccn3-c3ccccc3)C2=O)c1", "inhibition": "22%"},
      {"smiles": "COc1ccc(NC(=O)n2nc(C(F)(F)F)nc2N)cc1", "inhibition": "0%"},
      {"smiles": "Cc1ccc(C(=O)Nc2cc(Cl)ccc2C)c(Cl)c1", "inhibition": "14%"},
      {"smiles": "N#CC1=C(N)Oc2c(ccc3ccccc23)C1c1ccccc1Cl", "note": "(configuration not stated)", "inhibition": "29%"},
      {"smiles": "COc1ccc(Br)cc1C(=O)NC(=S)Nc1ccc(Cl)cn1", "inhibition": "53% (active)"},
      {"smiles": "O=C(Nc1ccc(S(=O)(=O)N2CCCCCC2)cc1)c1ccc(Cl)cc1Cl", "inhibition": "8%"},
      {"smiles": "O=C(c1ccc(Cl)c(Cl)c1)c1ccc(N2CCCCC2)c([N+](=O)[O-])c1", "inhibition": "19%"},
      {"smiles": "Cc1cc(Cl)ccc1OC(C)C(=O)N1CCN(c2cccc(Cl)c2)CC1", "note": "(configuration not stated)", "inhibition": "10%"},
      {"smiles": "O=C(Nc1ccc(-c2nc3ccccc3o2)cc1)c1ccc(-c2ccc([N+](=O)[O-])cc2)o1", "inhibition": "48%"},
      {"smiles": "c1ccc(-c2onc3ccc(Oc4ccc5noc(-c6ccccc6)c5c4)cc23)cc1", "inhibition": "19%"},
      {"smiles": "O=C(COc1ccc(Br)cc1Cl)NCc1cccnc1", "inhibition": "0%"},
      {"smiles": "O=C(O)c1cccc(N2C(=O)c3ccc4c5c(ccc(c35)C2=O)CC4)c1", "inhibition": "56% (active)"},
      {"smiles": "Cc1ccc(/C=C2\\SC(=S)N(CCC(=O)Nc3ccc(S(N)(=O)=O)cc3)C2=O)cc1", "inhibition": "57% (active)"},
      {"smiles": "O=C1CS/C(=N/N=C/c2ccc(-c3ccc(Cl)cc3)o2)N1", "inhibition": "21%"},
      {"smiles": "COc1ccc(Cl)cc1N(CC(=O)N1CCC(C)CC1)S(=O)(=O)c1ccc(C)c([N+](=O)[O-])c1", "inhibition": "6%"},
      {"smiles": "COc1ccc(N2C(=O)/C(=C\\c3ccc(O)c(O)c3)SC2=S)cc1", "inhibition": "77% (active)"},
      {"smiles": "Cc1c(NC(=O)COc2ccc(Cl)cc2Cl)cccc1[N+](=O)[O-]", "inhibition": "15%"},
      {"smiles": "Cc1ccc2nc(-c3ccc(Cl)cc3)cn2c1", "inhibition": "5%"},
      {"smiles": "Cc1ccccc1-n1c(O)c(/C=C2\\C=CC=N2)c(=O)[nH]c1=O", "inhibition": "1%"},
      {"smiles": "CCOc1ccc(/C=N/n2c(-c3ccc(OC)cc3)n[nH]c2=S)cc1OC", "inhibition": "12%"},
      {"smiles": "CC(C)(C)c1ccc(C(=O)Nc2ccc(NC(=O)c3sc4ccccc4c3Cl)cc2)cc1", "inhibition": "24%"},
      {"smiles": "COc1ccc(OC)c(N(CC(=O)NCC(C)C)S(C)(=O)=O)c1", "inhibition": "0%"},
      {"smiles": "Cc1ccc(C(=O)Nc2cc(C)cc(C)c2)cc1", "inhibition": "0%"},
      {"smiles": "Cc1coc2cc3oc(=O)cc(C)c3cc12", "inhibition": "7%"},
      {"smiles": "O=C(Nc1nc(-c2ccc(Br)cc2)cs1)c1ccc([N+](=O)[O-])cc1", "inhibition": "37%"},
      {"smiles": "CSc1nnc2c(n1)[nH]c1c(C)cccc12", "inhibition": "10%"},
      {"smiles": "O=C(Nc1cccc(O)c1)c1cc2nc(-c3ccc(Cl)cc3)cc(C(F)(F)F)n2n1", "inhibition": "11%"},
      {"smiles": "Cc1ccc2nc(-c3cccc(NC(=O)c4ccc([N+](=O)[O-])cc4)c3)oc2c1", "inhibition": "54% (active)"},
      {"smiles": "N#C/C(=C\\c1cn(CC(=O)Nc2ccccc2)c2ccccc12)C(=O)Nc1ccccc1", "inhibition": "0%"},
      {"smiles": "C=CCN(c1ccccc1C(=O)O)S(=O)(=O)/C=C/c1ccccc1", "inhibition": "6%"},
      {"smiles": "CCc1ccc(-c2nc3cc(NC(=O)c4ccc(C)c([N+](=O)[O-])c4)ccc3o2)cc1", "inhibition": "35%"},
      {"smiles": "COc1ccc(N2C(=O)/C(=C\\c3ccc([N+](=O)[O-])o3)C(=O)NC2=S)cc1", "inhibition": "43%"},
      {"smiles": "Oc1ccc(/C=N/n2c(-c3ccccc3)n[nH]c2=S)cc1O", "inhibition": "55% (active)"},
      {"smiles": "O=c1c(O)c(-c2ccc(O)c(O)c2)oc2cc(O)cc(O)c12", "inhibition": "73% (active)"},
      {"smiles": "O=C(CSc1nc(O)cc(=O)[nH]1)C1CC1", "inhibition": "11%"},
      {"smiles": "COC(=O)C1=C(C)NC(C)=C(C(=O)OC)C1c1cn(-c2ccccc2)nc1-c1ccco1", "inhibition": "4%"},
      {"smiles": "COC(=O)c1c(NC(=O)c2ccccc2Br)sc(C)c1C", "inhibition": "23%"},
      {"smiles": "CC(C)(C)c1ccc(C(=O)NCCSc2ccc(Cl)cc2)cc1", "inhibition": "19%"},
      {"smiles": "O=C(/C=C/c1ccc(-c2ccc(Cl)cc2)o1)c1ccccc1", "inhibition": "20%"},
      {"smiles": "COC(=O)C1=C(C)N(c2ccccc2)C(=O)/C1=C\\c1ccc(C(=O)OC)cc1", "inhibition": "15%"},
      {"smiles": "COc1ccc(-c2csc(/C(C#N)=C\\Nc3cc(Cl)ccc3Cl)n2)cc1OC", "inhibition": "40%"},
      {"smiles": "Cc1cc(C)c(C(N)=O)c(Nc2ccccc2)n1", "inhibition": "5%"},
      {"smiles": "CC12CN3CC(C)(CN(C1)C3c1c[nH]c3ccccc13)C2=O", "note": "(configuration not stated)", "inhibition": "6%"},
      {"smiles": "CN(C)c1ccc(C(=O)N2CCN(c3ccc(F)cc3)CC2)cc1", "inhibition": "13%"},
      {"smiles": "COc1ccc(C(=O)NC(=S)Nc2cc(-c3nc4ccccc4s3)ccc2Cl)cc1OC", "inhibition": "10%"},
      {"smiles": "COc1ccc(C(=O)NC(=S)Nc2ccc3oc(-c4ccc(Cl)cc4)nc3c2)cc1[N+](=O)[O-]", "inhibition": "44%"},
      {"smiles": "Cc1ccc(N2C(=O)/C(=C/c3ccco3)C(=O)NC2=S)cc1", "inhibition": "9%"},
      {"smiles": "COc1ccc(OC)c(N(CC(=O)N/N=C/c2cc(Br)ccc2OC)S(=O)(=O)c2ccccc2)c1", "inhibition": "2%"},
      {"smiles": "O=C1NC(=S)S/C1=C\\c1cn(Cc2ccc(Cl)cc2)c2ccccc12", "inhibition": "31%"},
      {"smiles": "Cc1ccc(OCC(=O)Nc2cc(C(F)(F)F)cc(C(F)(F)F)c2)cc1C", "inhibition": "0%"},
      {"smiles": "CCc1ccc2oc(-c3ccc(NC(=S)NC(=O)c4cccc(Cl)c4)cc3)nc2c1", "inhibition": "17%"},
      {"smiles": "COc1ccc(CC(=O)Nc2ccc(Br)cc2F)cc1OC", "inhibition": "12%"},
      {"smiles": "N#CC1=C(N)Oc2cc(N)ccc2C1c1cccc(Oc2ccccc2)c1", "note": "(configuration not stated)", "inhibition": "5%"},
      {"smiles": "C=CCN1C(=O)/C(=C/c2cc(C)n(-c3ccc(C(=O)O)cc3C)c2C)C(=O)NC1=S", "inhibition": "6%"},
      {"smiles": "CC(C)(C)c1cc(C(=O)Nc2nsc(-c3ccccc3)n2)cc(C(C)(C)C)c1", "inhibition": "7%"},
      {"smiles": "CCOc1ccccc1NC(=O)CCN1C(=O)/C(=C/c2ccc(C)cc2)SC1=S", "inhibition": "56% (active)"},
      {"smiles": "N#C/C(=C\\c1ccc(OC(=O)c2ccc(Br)cc2)cc1)C(=O)Nc1cccc(Cl)c1", "inhibition": "55% (active)"},
      {"smiles": "Cc1cc(C)cc(OCCNC(=O)c2ccccc2C)c1", "inhibition": "5%"},
      {"smiles": "Cc1ccc(-c2ccccc2)n1-c1ccc(Cl)c(C(=O)O)c1", "inhibition": "3%"},
      {"smiles": "Cc1ccccc1Nc1ncc(-c2ccc3ccccc3c2)s1", "inhibition": "22%"},
      {"smiles": "CCOC(=O)c1ccc(NC(=S)NCCO)cc1", "inhibition": "0%"},
      {"smiles": "O=C1C(Cl)=C(Cl)C(=O)N1c1cc(Cl)ccc1Cl", "inhibition": "4%"},
      {"smiles": "COc1ccc(N2C(=O)/C(=C/c3cccn3-c3ccc(Br)cc3)C(=O)NC2=S)cc1", "inhibition": "29%"},
      {"smiles": "CC(C)(C)c1cc(CCC(=O)NCCO)cc(C(C)(C)C)c1O", "inhibition": "0%"},
      {"smiles": "CCOC(=O)C1=C(C)N=c2s/c(=C/c3ccc(-c4ccc(C)c([N+](=O)[O-])c4)o3)c(=O)n2C1c1ccc(N(C)C)cc1", "note": "(configuration not stated)", "inhibition": "43%"},
      {"smiles": "CCc1ccc(N2C(=O)/C(=C/c3ccc(I)o3)C(=O)NC2=S)cc1", "inhibition": "97% (active)"},
      {"smiles": "CCCCOC(=O)C1=C(C)NC(=O)NC1c1ccc(Br)cc1", "note": "(configuration not stated)", "inhibition": "23%"},
      {"smiles": "O=C(O)C1CN(S(=O)(=O)c2ccccc2)CCN1S(=O)(=O)c1ccccc1", "note": "(configuration not stated)", "inhibition": "8%"},
      {"smiles": "Cc1ccc(C(=O)Nc2ccc3oc(-c4c(F)c(F)c(F)c(F)c4F)nc3c2)cc1", "inhibition": "52% (active)"},
      {"smiles": "COc1ccc(NCC(O)Cn2c3ccc(Cl)cc3c3cc(Cl)ccc32)c(OC)c1", "note": "(configuration not stated)", "inhibition": "27%"},
      {"smiles": "CC(NC(=O)CSc1nnc(-c2cccc(F)c2)n1-c1ccccc1)c1ccccc1", "note": "(configuration not stated)", "inhibition": "15%"}
    ]}
  ]
}
